High-throughput results as filed in PubChem.
CFTR F508del cor: CFTR F508del correction in bronchial cells; AID 720511; activity (quench increase), % at 7.58 µM; actives 0.36% (n = 350,000); CFBE cells, YFP halide quenching; stimulated with forskolin plus potentiator P3; % fluorescence drop versus neutral controls;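 active means mean added fluorescence quench of at least 8% versus neutral control, with both replicates also reaching 8%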;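 further: cells transiently co-express mutant CFTR-F508del with the halide-sensitive YFP; corrector assay measuring rescue of mutant channel to the surface after 24 h compound exposure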
SKN-1 inh: inhibitors of C. elegans SKN-1; C. elegans VP596 Pgst-4::GFP/RFP ratio, acrylamide-induced, 24 h; inhibition, % at 21.8 µM; actives 0.49% (n = 360,000);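 active means interference check ratio from 0.5 to 1.5 plus GFP to RFP signal ratio inhibition reaching or exceeding a fixed threshold, cut at about 30% in these data, passing the limit was not always enough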
ATG4B inhibitor: blocks human ATG4B protease cleavage of LC3 substrate; ATG4B cleavage of LC3-PLA2, NBD-HPC fluorescence, 1 h; Q9Y4P1; inhibition, % at 8.33 µM; actives 0.51% (n = 340,000); AID 504462; in the data active means inhibition above about 40%
MPTP inh: blocks calcium-induced mitochondrial swelling; AID 602449; inhibition, % at 10 µM; isolated mouse mitochondria, Ca2+ swelling absorbance, 30 min; actives 1.4% (n = 360,000);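 active means inhibition of 50% or more, scaled per plate between neutral and stimulator controls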
CendR NRP1 mod: modulators of CendR peptide binding to human neuropilin-1; inhibition, % at 25 µM; O14786; FAM-RPARPAR peptide binding to NRP-1, fluorescence polarization; actives 0.85% (n = 360,000); AID 602438;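 active means inhibition or corrected inhibition above about 18%, plus a signal ratio from 0.5 to 1.5, limit read from the data, passing the limit was not always enough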
Target sequence (O14786 whole entry, looked up): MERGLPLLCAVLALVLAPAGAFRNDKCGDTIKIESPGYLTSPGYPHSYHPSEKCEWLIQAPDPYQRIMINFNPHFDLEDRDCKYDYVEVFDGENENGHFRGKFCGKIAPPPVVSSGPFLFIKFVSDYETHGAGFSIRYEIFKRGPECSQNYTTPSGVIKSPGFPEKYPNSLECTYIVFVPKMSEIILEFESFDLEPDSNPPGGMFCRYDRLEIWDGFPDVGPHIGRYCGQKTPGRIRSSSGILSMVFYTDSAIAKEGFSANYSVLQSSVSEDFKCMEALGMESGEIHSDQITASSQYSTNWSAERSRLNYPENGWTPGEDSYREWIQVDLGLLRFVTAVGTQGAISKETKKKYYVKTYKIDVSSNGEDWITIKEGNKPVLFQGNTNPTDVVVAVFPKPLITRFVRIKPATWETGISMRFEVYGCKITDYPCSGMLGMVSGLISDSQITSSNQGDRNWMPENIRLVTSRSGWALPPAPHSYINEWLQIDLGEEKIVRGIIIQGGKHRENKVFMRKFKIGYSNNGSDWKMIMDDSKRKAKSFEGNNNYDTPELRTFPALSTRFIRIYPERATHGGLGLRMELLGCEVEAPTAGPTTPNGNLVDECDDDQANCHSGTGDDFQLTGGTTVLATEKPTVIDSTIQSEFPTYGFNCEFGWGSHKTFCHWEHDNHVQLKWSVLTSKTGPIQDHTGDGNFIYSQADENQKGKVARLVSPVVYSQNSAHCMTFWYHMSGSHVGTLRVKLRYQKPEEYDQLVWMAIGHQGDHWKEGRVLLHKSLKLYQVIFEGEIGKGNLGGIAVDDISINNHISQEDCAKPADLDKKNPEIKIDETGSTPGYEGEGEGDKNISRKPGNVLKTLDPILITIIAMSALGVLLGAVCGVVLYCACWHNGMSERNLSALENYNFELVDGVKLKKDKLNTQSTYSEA
Hits are given with their value; – = inactive; · = no result shown. Sampled rows, rich in hits. Any-hit rate of the full collection: about 2.7%.

SMILES	CFTR F508del cor	SKN-1 inh	ATG4B inhibitor	MPTP inh	CendR NRP1 mod
O=C(OC1CCOC1=O)C1CCN(S(=O)(=O)c2c(Cl)cccc2Cl)CC1 (stereo not drawn)	–	–	–	–	20
CN(Cc1ccccc1F)c1ncnc2sccc12	–	–	–	–	–
CC1(C)CC(=O)c2sc(NC(=O)c3ccco3)nc2C1	–	–	–	–	–
C[C@@H]1CN([C@@H](C)CO)C(=O)c2cc(-c3ccccc3)cnc2O[C@H]1CN(C)Cc1cccnc1	–	·	·	·	·
C[C@@H]1CN([C@H](C)CO)S(=O)(=O)c2ccc(C3=CCCCC3)cc2O[C@@H]1CN(C)Cc1ccccn1	–	·	·	·	·
c1ccc(CNc2ncnc3sccc23)cc1	–	–	–	–	–
C[C@H]1CN([C@@H](C)CO)C(=O)c2cc(NC(=O)CCCN(C)C)ccc2O[C@H]1CN(C)Cc1ccccc1	–	·	·	·	·
Cc1ccc(C(=O)O)cc1NC(=O)Nc1cccc2ccccc12	–	–	–	–	22.5
CCN1CCN(CC(=O)Nc2cccc(C)c2C)C(=O)C1=O	–	–	–	–	21.2
COC(=O)CNc1cc(S(=O)(=O)N2CCCCC2)ccc1Oc1ccc(C(=O)OC)cc1	8.7	–	–	–	–
CO[C@H]1CN(C)C(=O)c2ccc(NC(=O)Nc3c(C)noc3C)cc2OC[C@H](C)NC[C@@H]1C	–	·	·	·	·
CCCCOc1ccc(C(=O)NC)cc1	·	28.4	–	–	–
C/C=C/c1ccccc1[C@H]1[C@H](C#N)N(C(C)=O)[C@H]1CO	–	·	·	·	·
COc1ccc(NS(=O)(=O)c2cc(NC(=O)Cc3c(F)cccc3Cl)ccc2OC)cc1	19	–	–	–	–
COC(=O)c1ccc(S(=O)(=O)N2CCCCCC2)cc1	·	35	–	–	–
CN1C(=O)c2oc3ccccc3c(=O)c2C1c1cccnc1 (stereo not drawn)	–	–	–	–	–
Cc1ccsc1C(=O)OCC(=O)NC1CCCC1	–	–	–	–	21
Cc1noc(C)c1NC(=O)N(C)C[C@H]1OCCCC[C@@H](C)Oc2ccc(NS(=O)(=O)c3c(C)noc3C)cc2C(=O)N([C@@H](C)CO)C[C@H]1C	–	·	·	·	·
CCOc1ccc(C(=O)NCC(=O)N2CCN(Cc3ccccc3)CC2)cc1	10.0	–	–	–	–
CC(C)(C)NC(=O)NC12CC3CC(CC(C3)C1)C2	–	–	–	–	22
COC(=O)CCc1c(C)[nH]c(C(=O)OCc2ccccc2)c1C	·	–	–	–	19.5
C[C@@H]1CN([C@@H](C)CO)C(=O)c2cccc(NC(=O)Nc3ccc(C(F)(F)F)cc3)c2O[C@@H]1CN(C)S(=O)(=O)c1ccccc1	–	·	·	·	·
Cc1ccc(CNC(=O)C2CCC(=O)N(C3CC3)C2)cc1 (stereo not drawn)	–	–	–	–	27.6
CN(C)/C=N/c1ncc(C(=O)c2ccc3ccccc3c2)s1	·	–	–	–	–
CCCCCCCCCC[N+](C)(C)CC/C=C1/c2ccccc2Sc2ccc(Cl)cc21	·	–	–	–	–
SMILES	CFTR F508del cor	SKN-1 inh	ATG4B inhibitor	MPTP inh	CendR NRP1 mod
CN(CC(=O)Nc1cccc(F)c1)C(=O)Cn1c(=O)oc2ccccc21	–	–	–	–	22.6
Cc1ccccc1S(=O)(=O)Nc1nc2ccccc2nc1NCCO	·	–	–	–	31
Cc1cc(C=C2C(=O)c3ccccc3C2=O)c(C)n1-c1cccc(C(=O)O)c1	–	–	–	–	–
CCn1c(=O)c(C)nn2c3ccccc3nc12	·	35	–	–	–
COc1ccccc1CNC(=O)C1CCN(C(=O)N(C)C)CC1	·	35	–	–	–
O=C(NCCOC(=O)c1ccccc1)c1ccccc1	–	–	–	–	21.8
COc1ccc(NC(=O)NCCCN2CCc3ccccc3C2)cc1	–	–	–	–	–
Cn1cc(CNCc2cn[nH]c2-c2ccc(F)cc2)c(-c2ccc3c(c2)OCCO3)n1	–	–	–	–	–
C[C@@H]1CN([C@@H](C)CO)C(=O)CCCn2nncc2CO[C@@H]1CN(C)Cc1ccc2cccnc2c1	–	·	·	·	·
O=C(C1CC1)N1N=C(c2ccc(F)cc2)CC1(O)C(F)(F)F (stereo not drawn)	–	–	–	–	–
CCOc1ccc(NS(=O)(=O)c2cc(NC(=O)CCNC(=O)c3ccco3)ccc2OC)cc1	32	–	–	–	–
O=CNc1cc(-c2ccc(C(=O)NC3CC3)cc2)cn2c(-c3ccccc3)cnc12	13.7	–	·	–	–
Cc1ccc(-n2nnnc2-c2cnc(-c3cccnc3)nc2C(F)(F)F)cc1	·	–	–	–	20
Cc1ccc(S(=O)(=O)N(C)C)cc1NC(=O)COC(=O)c1ccc2c(c1)OCCO2	–	–	–	–	–
CCOc1ccc(C(=O)N/N=C(/C)C2C(=O)c3ccccc3C2=O)cc1	–	–	–	–	–
O=C(C1CCC1)N1CCCCN2[C@H](C1)[C@@H](c1ccc(-c3cccc(F)c3)cc1)[C@@H]2CO	–	·	·	·	·
CCN(CC)C1CCN(c2nc3nonc3nc2NCCOC)C1 (stereo not drawn)	–	–	–	–	–
Cc1[nH]nc2c1C(CC(C)C)C(C#N)=C(N)O2 (stereo not drawn)	–	–	–	–	–
Oc1ccc(/C=N/N2CCN(C3c4ccccc4-c4ccccc43)CC2)cc1	–	–	–	–	21.0
COc1ccc(C(=O)c2cnc(/N=C/N(C)C)s2)cc1	·	–	–	–	32
O=C(C[C@@H]1C[C@@H]2c3cc(NC(=O)CC4CC4)ccc3O[C@@H]2[C@@H](CO)O1)NCc1ccc(Cl)cc1	–	·	·	·	·
C[C@@H]1CN([C@@H](C)CO)C(=O)c2cc(NS(=O)(=O)c3cccs3)ccc2O[C@@H](C)CCCCO[C@@H]1CN(C)Cc1ccncc1	–	·	·	·	·
CC(=O)Nc1ccc2c(c1)C(=O)N(C)[C@@H]1CC[C@@H](CC(=O)NCc3ccccc3Cl)O[C@H]1CO2	–	·	·	·	·
CCN(C(=O)CSc1nc2ccccc2c(=O)n1-c1ccc(C)cc1)C1CCS(=O)(=O)C1 (stereo not drawn)	–	–	–	–	–
CCCCOc1ccc(C(=O)N/C(=C/C=C/c2ccccc2)C(=O)NCCCO)cc1	·	–	–	–	22.0
COc1ccc(C#Cc2ccc3c(c2)O[C@@H](CN(C)C(=O)CN2CCOCC2)[C@@H](C)CN([C@H](C)CO)S3(=O)=O)cc1	–	·	·	·	·
CC12CCC3c4ccc(O)cc4CCC3C1CCC2=O (stereo not drawn)	9.4	–	–	–	–
COc1ccc(C2CC(O)(c3ccccc3)Oc3cc(OC)ccc32)cc1 (stereo not drawn)	–	–	–	–	26.4
O=C(COC(=O)Cc1n[nH]c(=O)c2ccccc12)Nc1c(Br)cc([N+](=O)[O-])cc1Br	–	–	–	–	24.1
C#CCOCCOCCOCCNc1nc(N2CCN(C(=O)[C@H](CCCCN)n3cc([C@@H](N)C(C)CC)nn3)CC2)nc(N2CCN(C(=O)[C@H](CCCCN)n3cc([C@@H](N)CC(C)C)nn3)CC2)n1 (stereo partly drawn)	–	–	–	–	22.2
